16 molecules from PubChem BioAssay (NCI) can be followed below.

Holding throughout (experiment): NCI-60 one-dose screen, 48 h (100 = growth as untreated, 0 = no growth, -100 = all killed)
Settings in all cases: 10 µM unless noted

The test system of assay [1] is T-47D breast.
Assay [2] deals with BT-549 breast.
The subject of assay [3] is MDA-MB-435 melanoma.
The test system of assay [4] is SW-620 colon.
Assay [5] concerns MCF7 breast.
Assay [6] has as its system HCT-116 colon.
The subject of assay [7] is HCC-2998 colon.
Assay [8] deals with KM12 colon.

The panel holds about 83,000 compounds, 20% with a hit somewhere; the sample as a whole holds those more often.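 The endpoint reported here, percent growth, reads 100 for growth as untreated, 0 for no net growth and -100 for all cells dead.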 Unmarked numbers belong to inactive results. The source made the active and inactive calls. How the source made its calls: active means growth percent below 10; inactive means the rest.

Regarding `NC(=O)c1cccc(-c2cc(C(N)=O)ccc2Cl)c1`, the growth was 33.9% in assay [1]; 57.9% in assay [2]; -27.6% (active) in assay [3]; 21.1% in assay [4]; 23.5% in assay [5]; 25.4% in assay [6]. Also, in assay [7], the growth is 57.7%.

For `CCCCCCCCCCCCC1CCC/C=C\CCC(=O)O1` (centres undefined), the growth is 90% in assay [1]; 112% in assay [2]; 104% in assay [3]; 103% in assay [4]; 95.6% in assay [5]; 91.1% in assay [6]. For the same molecule, the growth in assay [7] was 104%.

In the case of `Clc1cc(Cl)cc(N2N=C(c3cccc(Nc4ccncc4)c3)CC2c2ccc3c(c2)OCO3)c1` (centres undefined), the growth was 63.4% in assay [1]; 93.8% in assay [2]; -85.4% (active) in assay [3]; -84.1% (active) in assay [4]; -19.3% (active) in assay [5]; 65.3% in assay [6]. In addition, in assay [7], the growth is -40.8% (active).

Consider `Cc1cc2cc3cc(C)c(N)cc3[n+](C)c2cc1N`, for which the growth is 8.77% (active) in assay [1]; 9.11% (active) in assay [2]; 9.46% (active) in assay [3]; 9.45% (active) in assay [4]; 8.32% (active) in assay [5]; 3.49% (active) in assay [6]. Besides, the growth in assay [7] was 9.7% (active).

Consider `Cc1ccccc1CNc1ccc(N2CCOCC2)cc1`, for which the growth is 106% in assay [1]; 102% in assay [2]; 102% in assay [3]; 98% in assay [4]; 102% in assay [5]; 104% in assay [6]. In addition, the results for the growth in assay [7] and in assay [8] were 105% and 100%, respectively.

Regarding `CN(Cc1ccccc1)c1nc(Cl)c(C2CC(c3ccc(Cl)cc3)=Cc3[nH][nH]c(=O)c32)s1` (centres undefined), the growth is 89.7% in assay [1]; 67.7% in assay [2]; 85% in assay [3]; 99.8% in assay [4]; 47.6% in assay [5]; 94.2% in assay [6]. The growth in assay [7] is 104%; in assay [8] it was 103%.

Turning to `CN1CCN(c2ccc3nc(-c4cc(C(C)(C)C)c(O)c(C(C)(C)C)c4)[nH]c3c2)CC1`, the growth was 63.2% in assay [1]; 98.2% in assay [2]; 0.049% (active) in assay [3]; 14.7% in assay [4]; 35.6% in assay [5]; 23.3% in assay [6]. In addition, the figures for the growth in assay [7] and in assay [8] were 25.2% and 16.9%, respectively.

For the molecule `O=C1Nc2c(ccc(Cl)c2Cl)/C1=C/c1ccc(O)cc1`, the growth in assay [1] was 61.2%; in assay [2], 82.3%; in assay [3], 101%; in assay [4] it was 79.1%; in assay [5], 54.1%; in assay [6], 72.6%. The growth in assay [7] was 80.5%; in assay [8], 85.9%.

On to `COc1ccc(NS(=O)(=O)c2ccc(C)cc2)c([N+](=O)[O-])c1`, for which the growth in assay [1] was 93.5%; in assay [2] it was 104%; in assay [3] it was 111%; in assay [4], 103%; in assay [5] it was 99.7%; in assay [6] it was 106%. Moreover, the growth in assay [7] was 99.6%; in assay [8], 104%.

Regarding `COc1c(Cl)cc(Cl)c2ccc(C=C3C(=O)N(C)C(=O)N(C)C3=O)nc12`, the growth is 100% in assay [1]; 90.4% in assay [2]; 102% in assay [3]; 105% in assay [4]; 94.9% in assay [5]; -46.6% (active) in assay [6]. The growth in assay [7] and in assay [8] was 101% in each case.

As to `C/C(=C(/c1ccccc1)c1ccc(OCC(O)CN2CCOCC2)cc1)c1ccccc1` (centres undefined), the growth in assay [1] is 60.3%; in assay [2], 93.3%; in assay [3] it was 90.7%; in assay [4], 88.6%; in assay [5], 84.2%; in assay [6], 46.3%. The results for the growth in assay [7] and in assay [8] were 102% and 63.6%, respectively.

As to `COc1cc2nc(-c3ccc(-c4nn[nH]n4)cc3)[nH]c(=O)c2cc1OC`, the growth in assay [1] was 102%; in assay [2] it was 251%; in assay [3], 105%; in assay [4] it was 107%; in assay [5], 98.9%; in assay [6], 104%. Further, the results for the growth in assay [7] and in assay [8] were 114% and 126%, respectively.

As to `CC(C)Cc1ccc(C(C)C(=O)NCc2ccc(Cn3c(=O)sn(-c4ccc(Cl)cc4)c3=O)cc2)cc1` (centres undefined), the growth in assay [1] was 54.9%; in assay [2], 95.1%; in assay [3], 84.8%; in assay [4] it was 59.8%; in assay [5] it was 66.9%; in assay [6], 75.6%. Moreover, the growth in assay [7] is 96.2%; in assay [8], 69.8%.

For `CCCCCCCC(=O)Nc1nc2[nH]c(CN3CCN(Cc4cccc(I)c4)CC3)c(CN3CCN(Cc4cccc(I)c4)CC3)c2c(=O)[nH]1`, the growth in assay [1] was -62% (active); in assay [2] it was -4.02% (active); in assay [3] it was -75.8% (active); in assay [4], -73.7% (active); in assay [5], -93.6% (active); in assay [6], -100% (active). Further, the values for the growth in assay [7] and in assay [8] were -94.6% (active) and -80.5% (active), respectively.

Consider `O=C(Nc1ccc2cc3ccc(NC(=O)NC4CCCCC4)cc3nc2c1)NC1CCCCC1`, for which the growth in assay [1] is 81.9%; in assay [2], 75%; in assay [3] it was 95.3%; in assay [4] it was 84.3%; in assay [5] it was 47.3%; in assay [6], 65.1%. Further, the growth was 101% in assay [7] and 97% in assay [8].

For `CC(=O)N1N=C(c2cccc(Nc3ccncc3)c2)CC1c1ccc2c(c1)OCO2` (centres undefined), the growth in assay [1] was 74.1%; in assay [2] it was -44.5% (active); in assay [3] it was 35.1%; in assay [4], 86.2%; in assay [5], 71.4%; in assay [6] it was -52.3% (active). Further, the growth in assay [7] is 94.2%; in assay [8], 88.2%.
